Laboratory results: PubChem BioAssay AID624139 (Broad Institute, 2012)
About 220 (1.3%) of roughly 17,000 compounds were called active.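 The calls were made as follows: active = spot fluorescence over background significantly raised, with a chance value under 7% in all four replicate spots of the compound; inactive = the rest.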 Many of the other results were omitted from the sample, so actives are more common in it than they were.

Target: Nuclear factor NF-kappa-B p105 subunit (Homo sapiens) (UniProt P19838)
Experiment: binders of NF-kB p50 subunit, primary screen, biochemical, small molecule microarray, anti-His fluorescence (AID 624139);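 also: probe protein is his-tagged human p50 processed subunit at 1 µg/ml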
Settings: anti-His fluorescence binding

Sequence of Nuclear factor NF-kappa-B p105 subunit (Homo sapiens) (P19838 1-433 limits assumed): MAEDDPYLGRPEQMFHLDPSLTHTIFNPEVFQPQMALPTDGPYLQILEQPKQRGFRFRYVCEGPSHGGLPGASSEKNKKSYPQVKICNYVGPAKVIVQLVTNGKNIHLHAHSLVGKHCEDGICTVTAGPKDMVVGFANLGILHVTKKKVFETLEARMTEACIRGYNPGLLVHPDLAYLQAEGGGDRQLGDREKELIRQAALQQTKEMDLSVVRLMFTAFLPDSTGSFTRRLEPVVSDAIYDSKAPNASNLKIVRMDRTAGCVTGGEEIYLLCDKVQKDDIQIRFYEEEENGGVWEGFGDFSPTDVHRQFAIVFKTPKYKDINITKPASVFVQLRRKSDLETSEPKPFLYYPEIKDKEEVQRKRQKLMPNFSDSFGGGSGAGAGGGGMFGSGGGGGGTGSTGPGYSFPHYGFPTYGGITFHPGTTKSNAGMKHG

Row | Compound | outcome
1 | C[C@H](CO)N1C[C@H](C)[C@@H](CN(C)S(=O)(=O)c2cn(C)cn2)Oc2ccc(N(C)C)cc2CC1=O | inactive
2 | COC(=O)C(CC#Cc1ccc2c(c1)[C@]1(C(=O)N2)[C@H](c2ccc(O)cc2)N2[C@H](c3ccccc3)[C@H](c3ccccc3)OC(=O)[C@H]2[C@@H]1C(=O)NC[C@H](O)c1ccccc1)C(=O)OC | inactive
3 | CC(C)NC(=O)Nc1ccc2c(c1)C(=O)N([C@@H](C)CO)C[C@@H](C)[C@H](CN(C)C(=O)Cc1ccccc1)OCCCC[C@H](C)O2 | inactive
4 | COc1ccc(S(=O)(=O)N(C)C[C@@H]2Oc3ccc(NC(=O)Cc4cn(C)c5ccccc45)cc3C(=O)N([C@H](C)CO)C[C@H]2C)cc1 | inactive
5 | C[C@@H]1CN([C@H](C)CO)C(=O)Cc2cc(NC(=O)Cc3ccccc3)ccc2O[C@H]1CN(C)S(=O)(=O)c1cccs1 | inactive
6 | O=C1c2ccccc2C(=O)N1CCCn1c2ccccc2c2nc3ccc([N+](=O)[O-])cc3cc21 | inactive
7 | C[C@H](CO)N1C[C@H](C)[C@@H](CN(C)CC2CC2)Oc2ccc(NC(=O)Nc3ccccc3)cc2CC1=O | inactive
8 | O=c1c(-c2ccc(O[C@@H]3O[C@H](CO)[C@@H](O)[C@H](O)[C@H]3O)cc2)coc2c([C@@H]3O[C@H](CO)[C@@H](O)[C@H](O)[C@H]3O)c(O)cc(O)c12 | inactive
9 | C[C@@H]1CCCCO[C@@H](CN(C)C(=O)c2ccccc2)[C@H](C)CN([C@@H](C)CO)C(=O)c2cc(NS(C)(=O)=O)ccc2O1 | inactive
10 | C[C@@H]1CCCCO[C@H](CN(C)C(=O)CCC(F)(F)F)[C@@H](C)CN([C@@H](C)CO)C(=O)c2cc(NC(=O)c3ccncc3)ccc2O1 | active
11 | C[C@@H]1CN([C@H](C)CO)C(=O)Cc2cc(NS(=O)(=O)c3ccc(Cl)cc3)ccc2O[C@@H]1CN(C)S(=O)(=O)c1ccc(Cl)cc1 | inactive
12 | C[C@@H]1CN([C@H](C)CO)C(=O)CCCn2nncc2CO[C@@H]1CN(C)C | inactive
13 | C[C@@H]1CCCCO[C@@H](CN(C)Cc2ccncc2)[C@H](C)CN([C@@H](C)CO)C(=O)c2cc(NS(=O)(=O)c3ccccc3)ccc2O1 | inactive
14 | C[C@@H]1CN([C@H](C)CO)C(=O)c2cccc(NS(C)(=O)=O)c2O[C@@H]1CN(C)S(=O)(=O)c1cccs1 | inactive
15 | CC(C)NC(=O)Nc1ccc2c(c1)C(=O)N([C@H](C)CO)C[C@@H](C)[C@H](CN(C)S(C)(=O)=O)O2 | inactive
16 | C[C@H](CO)N1C[C@H](C)[C@@H](CN(C)S(=O)(=O)c2cn(C)cn2)Oc2ccc(NS(=O)(=O)c3cn(C)cn3)cc2C1=O | inactive
17 | Cc1ccc(S(=O)(=O)NCC(=O)N2CCN(c3ccccn3)CC2)cc1 | inactive
18 | C[C@@H]1CN([C@H](C)CO)C(=O)Cc2cc(NC(=O)CCN3CCOCC3)ccc2O[C@H]1CN(C)Cc1ccncc1 | inactive
19 | COc1ccc(S(=O)(=O)N(C)C[C@H]2Oc3ccc(NC(=O)CCC(F)(F)F)cc3CC(=O)N([C@H](C)CO)C[C@@H]2C)cc1 | inactive
20 | COc1ccc(C)cc1S(=O)(=O)N(C)CC(=O)Nc1ccccc1SC | inactive
21 | C[C@@H]1CCCCO[C@H](CN(C)C(=O)Nc2ccccc2)[C@H](C)CN([C@H](C)CO)C(=O)c2cc(NC(=O)Nc3ccccc3)ccc2O1 | inactive
22 | C=C1CCCC(C)(C(=O)OC)C1CC/C(C)=C/CCC1=CC(=O)OC1 (centres undefined) | inactive

Row | Compound | outcome
23 | C[C@H](CO)N1C[C@H](C)[C@@H](CN(C)C)OCCCC[C@H](C)Oc2ccc(NC(=O)C3CCCCC3)cc2C1=O | inactive
24 | C[C@H](CO)N1C[C@H](C)[C@H](CN(C)C(=O)NC2CCCC2)Oc2ncc(-c3ccc(F)cc3)cc2C1=O | inactive
25 | C[C@H](CO)N1C[C@H](C)[C@@H](CN(C)C(=O)Nc2ccccc2)Oc2ccc(NC(=O)C3CC3)cc2CC1=O | inactive
26 | O=C1O[C@@H](c2ccccc2)[C@@H](c2ccccc2)N2[C@@H](c3ccccc3OCCO)[C@]3(C(=O)Nc4ccccc43)[C@@H](C(=O)N3CCCCCCC3)[C@H]12 | inactive
27 | C[C@@H]1CN([C@@H](C)CO)C(=O)c2cccc(NC(=O)c3nc4ccccc4s3)c2O[C@H]1CN(C)S(=O)(=O)c1cccs1 | inactive
28 | Cc1noc(C)c1S(=O)(=O)Nc1ccc2c(c1)C(=O)N([C@@H](C)CO)C[C@@H](C)[C@H](CN(C)C(=O)NC(C)C)OCCCC[C@@H](C)O2 | active
29 | C[C@H](CO)N1C[C@H](C)[C@@H](CN(C)C(=O)C2CCCCC2)OCCCC[C@H](C)Oc2ccc(N(C)C)cc2C1=O | inactive
30 | CC(C)NC(=O)N(C)C[C@@H]1OCCCC[C@@H](C)Oc2ccc(NC(=O)Nc3ccccc3)cc2C(=O)N([C@H](C)CO)C[C@@H]1C | inactive
31 | C[C@H]1CCCCO[C@@H](CN(C)Cc2ccc(C(=O)O)cc2)[C@@H](C)CN([C@@H](C)CO)C(=O)c2cc(NS(C)(=O)=O)ccc2O1 | inactive
32 | COc1cccc(/C=C(\C#N)C(=O)Nc2c(C)n(C)n(-c3ccccc3)c2=O)c1 | inactive
33 | CC1(C)CC[C@@]2(C(=O)O)C(C1)C1=CCC3[C@@]4(C)CC[C@H](O)C(C)(C)C4CC[C@@]3(C)[C@]1(C)C[C@H]2O (some centres undefined) | inactive
34 | Cc1ccc(S(=O)(=O)Nc2ccc3c(c2)C(=O)N([C@@H](C)CO)C[C@H](C)[C@@H](CN(C)S(=O)(=O)c2ccc(C)cc2)O3)cc1 | inactive
35 | C=C(CC/C=C(\C)C(=O)O)C1(O)CC=C(C)CC1 (centres undefined) | inactive
36 | CNC[C@H]1Oc2ccc(N(C)C)cc2CC(=O)N([C@@H](C)CO)C[C@@H]1C | inactive
37 | Cc1cc(C)c(NC(=O)CCCC(=O)O)c(C)c1 | inactive
38 | Cc1noc(C)c1S(=O)(=O)Nc1ccc2c(c1)C(=O)N([C@H](C)CO)C[C@H](C)[C@H](CN(C)C(=O)CCC(F)(F)F)OCCCC[C@H](C)O2 | active
39 | C[C@H]1CN([C@@H](C)CO)C(=O)c2cc(NC(=O)C3CC3)ccc2O[C@@H]1CN(C)S(=O)(=O)c1cn(C)cn1 | inactive
40 | C[C@@H]1CN([C@@H](C)CO)C(=O)Cc2cc(NC(=O)Cc3ccccc3)ccc2O[C@@H]1CN(C)C(=O)Nc1ccc2c(c1)OCO2 | inactive
41 | Cc1ccc(C(=O)NCCNS(=O)(=O)c2ccccc2)cc1 | inactive
42 | C[C@@H]1CCCCO[C@@H](CN(C)C(=O)CCC(F)(F)F)[C@@H](C)CN([C@H](C)CO)C(=O)c2cc(NC(=O)CCC(F)(F)F)ccc2O1 | inactive
43 | C[C@H]1CN([C@@H](C)CO)C(=O)CCCn2nncc2CO[C@@H]1CN(C)Cc1ccc(Oc2ccccc2)cc1 | inactive
44 | C[C@@H]1CCCCO[C@@H](CN(C)C(=O)Cc2ccccc2)[C@H](C)CN([C@@H](C)CO)C(=O)c2cc(NC(=O)Nc3ccc(F)cc3)ccc2O1 | active

Row | Compound | outcome
45 | Cc1noc(C)c1S(=O)(=O)Nc1ccc2c(c1)C(=O)N([C@H](C)CO)C[C@H](C)[C@@H](CN(C)C(=O)CCC(F)(F)F)OCCCC[C@H](C)O2 | inactive
46 | COc1ccc(NC(=O)N(C)C[C@@H]2OCCCC[C@@H](C)Oc3ccc(N(C)C)cc3C(=O)N([C@H](C)CO)C[C@@H]2C)cc1 | inactive
47 | Cc1ccc(NC(=O)c2ccc(NCc3cccnc3)c([N+](=O)[O-])c2)cc1 | inactive
48 | C[C@@H]1CCCCO[C@H](CN(C)C)[C@@H](C)CN([C@H](C)CO)C(=O)c2cc(N(C)C)ccc2O1 | inactive
49 | C[C@@H]1CN([C@H](C)CO)C(=O)c2cccc(NC(=O)Nc3ccc(C(F)(F)F)cc3)c2O[C@H]1CN(C)S(=O)(=O)c1ccc(Cl)cc1 | inactive
50 | C[C@@H]1CN([C@H](C)CO)C(=O)CCCn2cc(nn2)CO[C@@H]1CN(C)Cc1ccc2cccnc2c1 | inactive
51 | COc1ccc(NC(=O)Nc2cccc3c2O[C@H](CN(C)S(=O)(=O)c2cccs2)[C@H](C)CN([C@@H](C)CO)C3=O)cc1 | inactive
52 | Cc1noc(C)c1S(=O)(=O)Nc1ccc2c(c1)C(=O)N([C@@H](C)CO)C[C@H](C)[C@@H](CN(C)C)OCCCC[C@@H](C)O2 | inactive
53 | C[C@@H]1CN([C@@H](C)CO)C(=O)Cc2cc(NC(=O)NC3CCCCC3)ccc2O[C@H]1CN(C)C(=O)Nc1ccc(C(F)(F)F)cc1 | inactive
54 | C[C@H](CO)N1C[C@H](C)[C@@H](CN(C)C(=O)Nc2ccccc2)Oc2ccc(N(C)C)cc2C1=O | inactive
55 | CC(C)NC(=O)N(C)C[C@H]1OCCCC[C@H](C)Oc2ccc(NC(=O)CCC(F)(F)F)cc2C(=O)N([C@@H](C)CO)C[C@@H]1C | inactive
56 | CC(C)NC(=O)N(C)C[C@H]1OCCCC[C@H](C)Oc2ccc(NC(=O)CCC(F)(F)F)cc2C(=O)N([C@H](C)CO)C[C@H]1C | inactive
57 | Cc1nc(SCC(=O)N2c3ccccc3Sc3ccccc32)nc2c1CCCC2 | inactive
58 | CC(C)NC(=O)Nc1ccc2c(c1)C(=O)N([C@@H](C)CO)C[C@H](C)[C@@H](CN(C)C)O2 | inactive
59 | C/C(=C/CC[C@@H](CO)[C@H]1CC[C@@]2(C)[C@@H]3CC[C@H]4C(C)(C)[C@@H](O[C@@H]5O[C@H](CO)[C@@H](O)[C@H](O)[C@H]5O)C[C@H](O)[C@@]45C[C@@]35CC[C@]12C)CO | inactive
60 | C[C@H](CO)N1C[C@H](C)[C@H](CN(C)Cc2ccncc2)Oc2ccc(NC(=O)Nc3ccc(F)cc3)cc2C1=O | inactive
61 | C[C@@H]1CN([C@H](C)CO)C(=O)c2cccc(NS(=O)(=O)c3ccc(Cl)cc3)c2O[C@@H]1CN(C)C(=O)Nc1cccc2ccccc12 | inactive
62 | C[C@@H]1CN([C@@H](C)CO)C(=O)CCCn2nncc2CO[C@H]1CN(C)Cc1ccc(C(F)(F)F)cc1 | inactive
63 | S=C(NCc1ccco1)N1CCN(c2ncccn2)CC1 | inactive
64 | O=C(Nc1cccc(OCC(=O)N2CCOCC2)c1)C1CCCCC1 | inactive
